# Assay results: PubChem BioAssay AID743088 (The Scripps Research Institute Molecular Screening Center, 2013)
# The source made the active and inactive calls.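 How the source made its calls: active means binding inhibited by at least 50%, or stimulated by at least 50%, shown as inhibition of -50% or lower; inactive means the rest.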
# System: Rolipram
# Assay: radioligand displacement at 30 receptors – biochemical, Panlabs HitProfilingScreen, selectivity assay for AVPR1a antagonist project, profiling panel (AID 743088)
# Details: 30 targets, at 10 µM, active compounds read high
smiles,measurement,value
O=C(C1CCN(c2ccc(Cl)cn2)CC1)N(CC1CC1)c1ccc(Cl)cc1,inhibition of binding,-3% (inactive)
